Bioassay records (PubChem BioAssay)
Gal4-VP16 FLuc – Gal4-VP16 reporter inhibition counter-screen. AID 2546. 310,000 tested, 3.5% active. Drosophila S2 Gal4-VP16 UAS-luciferase, luminescence, 20 h. Potency, µM (titrated, usually from 53.6 µM), without a hit: at the highest dose activity, negative = inhibition, hits mostly inhibitors;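 also: Gal4-VP16 expression switched on by copper sulfate through the metallothionein promoter; potency is read from the fitted curve at half-maximal effect; nearly all actives have a fitted effect of over 50% in size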
ELG1 DNA repair – inhibitors of ELG1-dependent DNA repair in HEK293T cells | HEK293T ELG1-luciferase reporter, luminescence, 16 h; DNA damage induced by 5-fluorouridine | Potency, µM (series often up to 46.1 µM), without a hit: at the highest dose activity change, negative = inhibition, hits mostly inhibitors | 330,000 tested, 2.3% active | AID 504467; also: potency is read from the fitted curve at half-maximal effect; nearly all actives have a fitted effect of over 55% in size
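Overnight (16 hr) co-exposure of 2,000 cells/well to 5-fluorouridine and compound at 37 °C preceded detection. Luciferase was quantified via ONE-Glo luminescence; loss of signal denotes inhibition.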
TDP1 cell noCPT – qHTS for Inhibitors of human tyrosyl-DNA phosphodiesterase 1 (TDP1): qHTS in cells in absence of CPT; AID 686978, 2013; 420,000 tested, 15% active; Potency, µM (top dose mostly 46.2 µM), for the others: top-dose activity change, negative = growth inhibition, most hits filed as inhibitors; DT40 Tdp1-/- hTDP1 cells, no CPT, ATP luminescence, 48 h; also: potency is read from the fitted curve at half-maximal effect; nearly all actives have a fitted effect of over 55% in size
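Cells were dispensed at 400 per well, compounds added by pin tool, plates incubated ≥48 hr at 37 °C, then CellTiter-Glo added for 30 min at room temperature before luminescence reading. Line: DT40 Tdp1-/- complemented with hTDP1; camptothecin omitted.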
RORgamma inh – blocks mouse ROR gamma transcriptional activity; P51450; Drosophila S2 Gal4-RORgamma UAS-luciferase reporter, 20 h; Potency, µM (doses to about 53.6 µM), for the others: top-dose activity change, negative = inhibition, most hits filed as inhibitors; 310,000 tested, 5.4% active; AID 2551; also: potency is read from the fitted curve at half-maximal effect; nearly all actives have a fitted effect of over 60% in size
Target sequence (P51450 whole entry, looked up, the tested form may be a part): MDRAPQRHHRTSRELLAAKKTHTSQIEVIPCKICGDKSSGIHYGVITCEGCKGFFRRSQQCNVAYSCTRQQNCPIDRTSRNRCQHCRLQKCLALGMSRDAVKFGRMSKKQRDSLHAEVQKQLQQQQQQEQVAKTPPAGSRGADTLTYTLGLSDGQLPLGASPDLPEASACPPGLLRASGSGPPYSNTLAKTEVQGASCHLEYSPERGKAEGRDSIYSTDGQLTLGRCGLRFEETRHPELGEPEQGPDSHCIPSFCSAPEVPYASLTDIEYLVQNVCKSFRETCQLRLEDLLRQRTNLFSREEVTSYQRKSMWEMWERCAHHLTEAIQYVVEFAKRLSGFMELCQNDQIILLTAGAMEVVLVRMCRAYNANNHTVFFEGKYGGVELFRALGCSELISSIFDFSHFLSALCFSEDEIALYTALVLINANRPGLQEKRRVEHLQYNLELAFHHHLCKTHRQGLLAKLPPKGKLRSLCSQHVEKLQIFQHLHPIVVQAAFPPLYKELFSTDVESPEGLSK
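Using a luciferase readout, inhibitors were identified by reduced reporter activity in Drosophila cells coexpressing a copper-inducible Gal4–ROR gamma fusion and UAS-driven Photinus luciferase, incubated 20 hr after 700 uM copper sulfate.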
TDP1 cell CPT – growth inhibition of DT40 Tdp1-/-;hTDP1 cells with camptothecin (screen for TDP1 inhibitors). chicken DT40 Tdp1-/-;hTDP1 cells + 20 nM CPT, ATP luminescence, 48 h. Potency, µM (doses to about 46.2 µM), without a hit: top-dose activity change, negative = growth inhibition, actives largely listed as inhibitors. AID 686979. 420,000 tested, 12% active; also: potency is read from the fitted curve at half-maximal effect; nearly all actives have a fitted effect of over 55% in size
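Chicken DT40 Tdp1-/- cells complemented with human TDP1, 400 cells/well, exposed to compounds plus 20 nM camptothecin for at least 48 h at 37 C; viability read as ATP content by CellTiter-Glo luminescence.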
IL-1B inflam inh – inhibitors of inflammasome signaling (IL-1 beta secretion). THP-1 LPS/ATP IL-1B secretion, AlphaLISA, 16 h; hits give low values. activity change, % at 57.5 µM. 360,000 tested, 4.7% active. AID 743279; in the data active = activity change below about -50%; inconclusive = mostly about -30% to -49%
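THP-1 cells pretreated 1 hr with compounds (up to 57.5 uM final), then stimulated with LPS (250 ng/mL final) plus ATP (1.25 mM final); secreted IL-1B measured by AlphaLISA after 16 hr, decreased signal indicating inhibition.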
* = called active by the depositor; i = inactive; ? = inconclusive; / = no result given; [ ] = remark or other dose. Rows were chosen to be rich in hits. Some 21% of all compounds tested hit in one or more screens of this group. Unless noted, calls follow the shape of the dose curve; as a rule, active = well fitted curve in the direction sought with a large enough effect; inconclusive = small, poorly fitted or top-dose-only effect, or another doubt; inactive = no such curve, though single readings can be large; an effect the other way counts as inactive or inconclusive. % is scaled to controls: 0 for no effect and ±100 for the full control effect.

SMILES | Gal4-VP16 FLuc | ELG1 DNA repair | TDP1 cell noCPT | RORgamma inh | TDP1 cell CPT | IL-1B inflam inh
COc1ccc(-c2csc(NC(C)c3nc4cc(Cl)c(N5CCCCC5)cc4n3CCCO)n2)cc1 (centres undefined) | / | / | ? | / | 25.9µM* | ?
CCCCN1C(=O)C(CC(=O)NC2CCCC2)CC(C(=O)N(C(C)C)C(C)C)=C1C (centres undefined) | / | / | ? | / | -16.8% | 12.7
COc1cccc(Cn2c(=O)c(CCc3ccccc3)nc3cnc(N4CCOCC4)nc32)c1 | 5.6% | / | -14.7% | -22.9% | -22.6% | /
CCCCCCC(=O)N(O)C1CC(=O)N(c2ccc(Br)cc2)C1=O (centres undefined) | ? | ? | 18.4µM* | ? | 20.6µM* | -81.7*
COc1cccc(-c2nnc(SCC(=O)N3CCCc4ccccc43)o2)c1 | -10.0% | ? | -14.1% | 7.8% | -4.6% | 8.7
COc1cc(CNC(=O)Nc2nnc([C@@H]3C[C@H](O)[C@@H](CO)O3)s2)cc(OC)c1OC | / | / | 10.6% | / | 11.2% | -8.6
C#CCNC(=O)C[C@@H]1C[C@@]2(C(=O)OCC)CCCC=C2N(Cc2ccc(Cl)cc2Cl)C1=O | / | / | ? | / | ? | -18.8
CCOC(=O)c1ccc(NC(=O)CSc2nc3cc4ccccc4cc3[nH]2)cc1 | / | / | 18.4µM* | / | 23.1µM* | /
Cc1ccc(N(Cc2cccs2)C(=O)c2ccccc2[N+](=O)[O-])cc1 | / | / | 9.2µM* | / | 14.6µM* | /
NS(=O)(=O)c1ccc(CNC(=O)CSc2nc3ccc(Cl)cc3[nH]2)cc1 | 3.2% | -1.7% | -0.1% | -6.4% | 14.6% | 23.0
CC(=O)c1c[nH]c(C(=O)Nc2ccc(N3CCCCCC3)cc2)c1 | / | ? | ? | / | ? | -26.9
S=C(NCc1ccco1)Nc1ccc(Br)cc1Cl | -25.2% | 10.0% | -0.4% | 12.6µM* | -0.9% | -82.9*
CCOC(=O)c1ccc(NC(=O)CCn2c(=O)c3cccn3c3ccccc32)cc1 | / | / | -12.6% | / | ? | /
O=c1c2ccccc2ncn1-c1ccc(Cl)cc1Cl | 6.3% | -5.3% | -14.7% | -0.2% | ? | -22.8
O=S(=O)(c1ccccc1)c1nnn2c1nc(NC1CCCCCC1)c1sccc12 | / | / | -17.5% | / | -23.6% | /
COC(=O)c1ccc(CSc2nc3c(cnn3-c3ccc(C)c(C)c3)c(=O)[nH]2)o1 | -1.3% | -19.0% | 25.9µM* | ? | ? | 68.8
COc1ccc2oc(C(=O)OCC(=O)N3CCN(S(=O)(=O)c4ccccc4)CC3)c(C)c2c1 | / | -14.9% | ? | / | ? | 2.8
Fc1ccc(-c2cc(-c3ccccc3)c3c(n2)-c2ccccc2OC3)cc1 | / | / | -25.1% | / | ? | /
c1ccc2nc3c(ccc4ccccc43)cc2c1 | / | / | -14.2% | / | 0.1% | 6.7
C(=C\c1ccccc1)/CN1CCN(C(CCc2ccccc2)c2nnnn2-c2ccc3c(c2)OCCO3)CC1 (centres undefined) | / | / | 20.6µM* | / | 10.3µM* | -29.7
Cc1ccc(NC(=O)c2c(NC(=O)C(F)(F)F)sc3c2CCCCC3)cc1 | / | / | 3.66µM* | / | 2.59µM* | /
CC(C)CCOCC(O)CCC(=O)NNC(=S)Nc1ccccc1 (centres undefined) | ? | ? | 0.4% | 11.2µM* | -13.9% | 11.1
O=C(c1cc(S(=O)(=O)N2CCN(c3ccccc3)CC2)ccc1Cl)N1CCCCCCC1 | / | -29.2% | 14.6µM* | / | ? | -52.6*
Cc1nc(C(=O)NNC(=O)c2ccccc2)c(C(F)(F)F)o1 | -3.8% | ? | ? | 11.2µM* | ? | 34.1
N#Cc1cn(CCCOc2ccccc2)c2ccccc12 | -11.3% | -5.1% | 23.1µM* | -14.3% | 9.2µM* | -19.6
SMILES | Gal4-VP16 FLuc | ELG1 DNA repair | TDP1 cell noCPT | RORgamma inh | TDP1 cell CPT | IL-1B inflam inh
O=C1CC(c2ccc3c(c2)OCO3)c2cc3c(cc2N1)OCO3 (centres undefined) | 17.2% | / | ? | 2.2% | -28.9% | -19.7
CCOc1ccc(C2c3c(oc4cc(C)c(C)cc4c3=O)C(=O)N2CCCN2CCOCC2)cc1 (centres undefined) | -16.5% | -24.6% | 4.1% | ? | -19.9% | -19.4
COc1cccc(-c2cnc(C(O)c3cc(Cl)cc(Cl)c3)[nH]2)c1 (centres undefined) | / | / | ? | / | 23.1µM* | -19.9
O=C(CN(CCO)c1ccccc1)Nc1cccc(S(=O)(=O)N2CCCC2)c1 | ? | ? | ? | 23.9% | 18.4µM* | -3.8
COC(=O)N1CCC2(CC1)CN(C(=O)Nc1ccccc1)C2 | 1.6% | / | -2.3% | 2.0% | -0.1% | /
c1ccc2[nH]ccc2c1 | -1.8% | / | -9.0% | 9.0% | -16.7% | /
CCC(=O)N1CCc2cc(Br)cc(S(=O)(=O)Nc3ccccc3C(=O)OC)c21 | / | / | ? | / | 5.5% | /
O=C(NC1CCCCC1)C(c1ccncc1)n1c(=O)c(-c2cc3ccccc3[nH]2)nc2ccccc21 (centres undefined) | / | / | ? | / | 18.4µM* | ?
